Growth inhibition data for nine molecules are collected here from PubChem BioAssay (NCI).

SMILES strings stand for the structures. This is part of a sample that, as a whole, favours compounds with a hit. Of some 79,000 tested, about 15% had one in any assay. Values without a mark were called inactive. Activity calls are given as the source filed them. Rule as the data show it: active = growth inhibition above about 70%; inactive = the rest.

The nature of assay [1]: NCI Yeast Anticancer Drug Screen. Data for the rad50 strain (AID 155).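 Also: 0% = growth of vehicle-only cultures of the same strain.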 The settings on record: S. cerevisiae rad50 strain growth inhibition, active compounds read high. An outline of the steps:
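Cells are treated with compound, grown, and their growth is then scored against vehicle-only cultures of the same repair-deficient yeast strain.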

Assay [2] can be described thus: NCI Yeast Anticancer Drug Screen. Data for the mec2-1 strain (AID 157). To be noted: S. cerevisiae mec2-1 strain, active compounds read high. An outline of the steps: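 Vehicle-treated cultures served as reference for growth inhibition of compound-exposed mec2-1 yeast.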
Assay [3] in a line: NCI Yeast Anticancer Drug Screen. Data for the sgs1 mgt1 strain (AID 161).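 Also: 0% = growth of cultures given vehicle only.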 The settings on record: S. cerevisiae sgs1 mgt1 strain, active compounds read high. An outline of the steps: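 Inhibition of yeast growth, normalised to vehicle-treated controls, is reported for a strain bearing genetic alterations in DNA damage repair.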
Assay [4] is described as follows: NCI Yeast Anticancer Drug Screen. Data for the cln2 rad14 strain (AID 165).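 Also: 0% = growth equal to vehicle treated cultures.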 To be noted: S. cerevisiae cln2 rad14 strain, active compounds read high. The gist of the method: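 Each compound was tested on cln2 rad14 yeast. Inhibition of growth was calculated against vehicle-exposed controls.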
The nature of assay [5]: NCI Yeast Anticancer Drug Screen. Data for the bub3 strain (AID 167). To be noted: S. cerevisiae bub3 mutant strain, active compounds read high. An outline of the steps: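 Part of a panel of yeast mutants defective in DNA damage repair or cell cycle regulation. Each strain is grown with compound, and inhibition is calculated relative to solvent-treated cultures.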
The nature of assay [6]: NCI Yeast Anticancer Drug Screen. Data for the mlh1 rad18 strain (AID 175). The settings on record: S. cerevisiae mlh1 rad18 strain growth inhibition, active compounds read high. The gist of the method:
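Vehicle-treated cultures served as the reference for growth inhibition in a yeast strain carrying DNA damage repair alterations exposed to each compound.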

Setting [7] is: at 5.0 µM (retest, dose inferred, filed as 0.5).
Setting [8] is: at 50.0 µM (retest, dose inferred, filed as 5.0).

`CCOC(=O)NC(=S)[S][Sb]([S]C(=S)NC(=O)OCC)[S]c1nc2ccc(N=Nc3ccc(NS(=O)(=O)c4ccc(NC(=O)C(N5CC5)(N5CC5)N5CC5)cc4)cc3)cc2s1`: the growth inhibition in assay [1] (setting [7]) is 70% (active); in assay [1] (setting [8]), 99% (active); in assay [1] (at 50.0 µM), 99.2% (active); in assay [2] (setting [7]) it was 33%; in assay [2] (setting [8]) it was 99% (active); in assay [2] (at 50.0 µM), 99.6% (active). Further, the growth inhibition was 46% in assay [3] (setting [7]); 99% (active) in assay [3] (setting [8]); 99.5% (active) in assay [3] (at 50.0 µM); 16% in assay [4] (setting [7]); 98% (active) in assay [4] (setting [8]); 99% (active) in assay [4] (at 50.0 µM). In addition, the growth inhibition in assay [5] (setting [7]) was 24%; in assay [5] (setting [8]) it was 99% (active); in assay [5] (at 50.0 µM), 99.3% (active); in assay [6] (setting [7]), 80% (active); in assay [6] (setting [8]), 99% (active); in assay [6] (at 50.0 µM), 99.2% (active).

Consider `C(=C/P(c1ccccc1)c1ccccc1)/P(c1ccccc1)c1ccccc1.C(=CP(c1ccccc1)c1ccccc1)P(c1ccccc1)c1ccccc1.[Pt]`, for which the growth inhibition in assay [1] (setting [7]) is 61%; in assay [1] (setting [8]), 78% (active); in assay [1] (at 50.0 µM), 84.4% (active); in assay [2] (setting [7]), 38%; in assay [2] (setting [8]), 92% (active); in assay [2] (at 50.0 µM) it was 90% (active). Further, the growth inhibition was 33% in assay [3] (setting [7]); 92% (active) in assay [3] (setting [8]); 82.7% (active) in assay [3] (at 50.0 µM); 36% in assay [4] (setting [7]); 82% (active) in assay [4] (setting [8]); 86.2% (active) in assay [4] (at 50.0 µM). The growth inhibition in assay [5] (setting [7]) is 56%; in assay [5] (setting [8]) it was 89% (active); in assay [5] (at 50.0 µM) it was 86.8% (active); in assay [6] (setting [7]) it was 41%; in assay [6] (setting [8]) it was 91% (active); in assay [6] (at 50.0 µM), 83.4% (active).

On to `O=C(c1ccccc1)C1CCCN(CCc2ccccc2)C1` (configuration not stated), for which the growth inhibition is 54% in assay [1] (setting [7]); 64% in assay [1] (setting [8]); 57.3% in assay [1] (at 50.0 µM); 31% in assay [2] (setting [7]); 70% (active) in assay [2] (setting [8]); 55.7% in assay [2] (at 50.0 µM). In addition, the growth inhibition was 54% in assay [3] (setting [7]); 63% in assay [3] (setting [8]); 73.3% (active) in assay [3] (at 50.0 µM); 48% in assay [4] (setting [7]); 62% in assay [4] (setting [8]); 82% (active) in assay [4] (at 50.0 µM). Also, the growth inhibition is 43% in assay [5] (setting [7]); 56% in assay [5] (setting [8]); 84.2% (active) in assay [5] (at 50.0 µM); 56% in assay [6] (setting [7]); 67% in assay [6] (setting [8]); 67.7% in assay [6] (at 50.0 µM).

Consider `COC1=C(C)C(=O)c2c(c(COC(N)=O)c3n2CC2C3N2C)C1=O` (configuration not stated), for which the growth inhibition in assay [1] (setting [7]) is 37%; in assay [1] (setting [8]), 65%; in assay [1] (at 50.0 µM) it was 93% (active); in assay [2] (setting [7]), 2%; in assay [2] (setting [8]), 52%; in assay [2] (at 50.0 µM), 95.3% (active). The growth inhibition in assay [3] (setting [7]) was 30%; in assay [3] (setting [8]), 74% (active); in assay [3] (at 50.0 µM), 73.8% (active); in assay [4] (setting [7]) it was -8%; in assay [4] (setting [8]), 72% (active); in assay [4] (at 50.0 µM), 87.1% (active). In addition, the growth inhibition is 8% in assay [5] (setting [7]); 27% in assay [5] (setting [8]); 78.1% (active) in assay [5] (at 50.0 µM); 13% in assay [6] (setting [7]); 93% (active) in assay [6] (setting [8]); 96% (active) in assay [6] (at 50.0 µM).

As to `O=C1C(=O)c2cccc3cccc1c23`, the growth inhibition is 8% in assay [1] (setting [7]); 79% (active) in assay [1] (setting [8]); 64.2% in assay [1] (at 50.0 µM); 8% in assay [2] (setting [7]); 51% in assay [2] (setting [8]); 30.4% in assay [2] (at 50.0 µM). Also, the growth inhibition is 3% in assay [3] (setting [7]); 34% in assay [3] (setting [8]); 21.1% in assay [3] (at 50.0 µM); 6% in assay [4] (setting [7]); 50% in assay [4] (setting [8]); -3.15% in assay [4] (at 50.0 µM). For the same molecule, the growth inhibition was 13% in assay [5] (setting [7]); 82% (active) in assay [5] (setting [8]); 13.2% in assay [5] (at 50.0 µM); 1% in assay [6] (setting [7]); 63% in assay [6] (setting [8]); 22.9% in assay [6] (at 50.0 µM).

Consider `Cc1cc([N+](=O)[O-])c(O)c([N+](=O)[O-])c1C`, for which the growth inhibition in assay [1] (setting [7]) is 2%; in assay [1] (setting [8]), 71% (active); in assay [1] (at 50.0 µM), 67.5%; in assay [2] (setting [7]), 12%; in assay [2] (setting [8]), 47%; in assay [2] (at 50.0 µM) it was 26.6%. In addition, the growth inhibition is 3% in assay [3] (setting [7]); 70% (active) in assay [3] (setting [8]); 62.5% in assay [3] (at 50.0 µM); -42% in assay [4] (setting [7]); 34% in assay [4] (setting [8]); 45.4% in assay [4] (at 50.0 µM). For the same molecule, the growth inhibition in assay [5] (setting [7]) was 11%; in assay [5] (setting [8]), 58%; in assay [5] (at 50.0 µM), 63.2%; in assay [6] (setting [7]), -7%; in assay [6] (setting [8]) it was 90% (active); in assay [6] (at 50.0 µM), 54.1%.

With `O=C(O)c1ccccc1[Se][Se]c1ccccc1C(=O)O`, the growth inhibition is 50% in assay [1] (setting [7]); 73% (active) in assay [1] (setting [8]); 21.1% in assay [1] (at 50.0 µM); 26% in assay [2] (setting [7]); 56% in assay [2] (setting [8]); 10.8% in assay [2] (at 50.0 µM). Further, the growth inhibition is 53% in assay [3] (setting [7]); 67% in assay [3] (setting [8]); 15.9% in assay [3] (at 50.0 µM); 31% in assay [4] (setting [7]); 46% in assay [4] (setting [8]); 8.05% in assay [4] (at 50.0 µM). In addition, the growth inhibition was 49% in assay [5] (setting [7]); 70% (active) in assay [5] (setting [8]); 34.1% in assay [5] (at 50.0 µM); 56% in assay [6] (setting [7]); 74% (active) in assay [6] (setting [8]); 74.5% (active) in assay [6] (at 50.0 µM).

As for `CC(C)=[CH][Sb]([Br])([CH]=C(C)C)([CH]=C(C)C)[c]1ccccc1`, the growth inhibition was -9% in assay [1] (setting [7]); 8% in assay [1] (setting [8]); 56.5% in assay [1] (at 50.0 µM); -14% in assay [2] (setting [7]); 27% in assay [2] (setting [8]); 45.8% in assay [2] (at 50.0 µM). The growth inhibition in assay [3] (setting [7]) is -14%; in assay [3] (setting [8]), 16%; in assay [3] (at 50.0 µM), 32.5%; in assay [4] (setting [7]) it was -19%; in assay [4] (setting [8]) it was 6%; in assay [4] (at 50.0 µM), -11.8%. Moreover, the growth inhibition in assay [5] (setting [7]) is -3%; in assay [5] (setting [8]), 22%; in assay [5] (at 50.0 µM), 64.9%; in assay [6] (setting [7]) it was -11%; in assay [6] (setting [8]) it was 10%; in assay [6] (at 50.0 µM), 40.5%.

`O=C(Nc1ccccc1)OC(C[N+](=O)[O-])C(Cl)(Cl)Cl` (configuration not stated): the growth inhibition in assay [1] (setting [7]) was 12%; in assay [1] (setting [8]), 99% (active); in assay [1] (at 50.0 µM), 99.3% (active); in assay [2] (setting [7]), 10%; in assay [2] (setting [8]) it was 100% (active); in assay [2] (at 50.0 µM), 95.8% (active). Besides, the growth inhibition in assay [3] (setting [7]) is 5%; in assay [3] (setting [8]) it was 99% (active); in assay [3] (at 50.0 µM) it was 99.1% (active); in assay [4] (setting [7]), 10%; in assay [4] (setting [8]) it was 91% (active); in assay [4] (at 50.0 µM), 42.6%. The growth inhibition in assay [5] (setting [7]) is 2%; in assay [5] (setting [8]), 100% (active); in assay [5] (at 50.0 µM) it was 99.2% (active); in assay [6] (setting [7]) it was 11%; in assay [6] (setting [8]), 99% (active); in assay [6] (at 50.0 µM), 99.2% (active).
